# From PubChem
# NPC1 prom act: qHTS Assay for NPC1 Promoter Activators. Huh7 NPC1 promoter luciferase reporter, 24 h. Potency, µM (titrated, usually from 9.22 µM), inactives show at the top dose activation, hits mostly activators. hit rate 2.4% among 320,000. AID 485313, 2010; note: % of control where 0% means no effect; nearly all actives have a fitted effect of over 60% in size
#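 Huh7 reporter cells (NPC1 promoter driving luciferase) are dosed with compound for 24 h at 37 °C, 5% CO2; luciferase detection reagent is then added and luminescence measured after 10 min at ambient temperature.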
# Rab9 promoter act: qHTS Assay for Rab9 Promoter Activators; Huh7 Rab9 promoter-luciferase reporter, luminescence, 24 h; Potency, µM (titrated, usually from 9.22 µM), for inactives: top-dose activation, negative = inhibition, hits mostly activators; hit rate 2.8% among 320,000; AID 485297, 2010; note: % of control where 0% means no effect; nearly all actives have a fitted effect of over 60% in size
#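 Steps: seed 1500 Huh7 Rab9-luc cells per well, rest 2 h at 37 °C; add compound in DMSO; incubate 24 h; add luciferase reagent, 10 min ambient; read luminescence.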
# FLuc modulator: qHTS profiling assay for firefly luciferase inhibitor/activator using purifed enzyme and Km concentrations of substrates (counterscreen for miR-21 project). purified FLuc, Km substrates, luminescence inhibition. Potency, µM (titrated, usually from 57.5 µM), without a hit: top-dose activity change, negative = inhibition, usual class: inhibitors. hit rate 6.9% among 360,000. AID 588342, 2011;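 note: plate controls were vehicle for no effect and reference inhibitor for full effect; nearly all actives have a fitted effect of over 55% in size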
# Target sequence (P08659 whole entry, looked up): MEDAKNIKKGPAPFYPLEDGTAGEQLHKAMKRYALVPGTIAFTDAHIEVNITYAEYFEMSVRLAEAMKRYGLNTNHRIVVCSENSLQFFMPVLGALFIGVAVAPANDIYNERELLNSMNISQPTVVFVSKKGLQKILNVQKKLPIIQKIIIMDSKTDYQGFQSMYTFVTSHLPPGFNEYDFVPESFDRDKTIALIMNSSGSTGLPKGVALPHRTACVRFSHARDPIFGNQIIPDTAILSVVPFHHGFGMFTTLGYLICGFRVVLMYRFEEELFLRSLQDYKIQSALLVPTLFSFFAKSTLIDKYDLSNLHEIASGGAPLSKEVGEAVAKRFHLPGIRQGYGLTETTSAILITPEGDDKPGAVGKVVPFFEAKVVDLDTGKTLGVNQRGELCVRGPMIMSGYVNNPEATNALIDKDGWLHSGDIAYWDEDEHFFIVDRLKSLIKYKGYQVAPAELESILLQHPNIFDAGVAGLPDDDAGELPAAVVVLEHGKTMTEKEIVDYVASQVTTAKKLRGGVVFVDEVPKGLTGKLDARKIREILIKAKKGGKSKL
#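 Purified P. pyralis luciferase, 10 nM final, with Km-level 10 uM D-luciferin and 10 uM ATP in 50 mM Tris acetate pH 7.5, 10 mM Mg acetate, 0.01% Tween-20, 0.05% BSA; 6-point qHTS titration about 60 µM downward; luminescence read.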
# SMN2 splice enh: qHTS Assay for Enhancers of SMN2 Splice Variant Expression; HEK293 SMN2-luciferase splicing reporter, luminescence, 30-36 h; Potency, µM (titrated, usually from 46.1 µM), for the others: top-dose activity change, positive = activation, most hits filed as activators; hit rate 2.8% among 210,000; note: % of control where 0% means no effect; nearly all actives have a fitted effect of over 55% in size
#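 HEK293 cells carry an SMN2 […]–luciferase reporter in which exon 7 inclusion puts luciferase in frame. Cells were plated 10-12 h before compound addition, then incubated 30-36 h at 37C. ONE-Glo luminescence was read; sodium butyrate at 4.5 mM final served as control.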
# Luc counter: Counterscreen for Luciferase (Kinase-Glo TM) Inhibition | Kinase-Glo luciferase, ATP luminescence, 8 min | Potency, µM (titrated, usually from 38.3 µM), for inactives: at the top dose activity change, negative = inhibition, usual class: inhibitors | Luciferin 4-monooxygenase (Photuris pensylvanica), Q27757 | hit rate 0.28% among 200,000; note: % is set by controls: 0 for no effect and ±100 for the full control effect; nearly all actives have a fitted effect of over 60% in size
#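 Recombinant Kinase-Glo luciferase, 10 uM ATP (linear range), luciferin; imidazole pH 7.2 / KCl / MgCl2 / Tween / BSA buffer; 8 min RT; luminescence.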
# ELG1 genotox: qHTS screen for small molecules that induce genotoxicity in human embryonic kidney (HEK293T) cells expressing luciferase-tagged ELG1; HEK293T ELG1-luciferase reporter, luminescence, 16 h; Potency, µM (doses to about 46 µM), without a hit: at the top dose activity change, positive = activation, actives largely listed as activators; hit rate 1.3% among 330,000; note: % of control where 0% means no effect; nearly all actives have a fitted effect of over 60% in size
#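 Cells (2,000/well) expressing the ELG1-luciferase fusion are dosed by pin tool and kept 16 hr at 37 °C, 5% CO2. Signal comes from ONE-Glo luciferase reagent after 30 min at room temperature.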
# Starred values were filed as active, the others as inactive; ? = inconclusive; . = no result shown; [ ] = another dose, or the depositor's remark. Compounds with a hit are over-represented: about 7.3% of the library has one in this group of screens. Calls come from the whole dose curve; as a rule, active = well fitted curve in the direction sought with a large enough effect; inconclusive = small, poorly fitted or top-dose-only effect, or another doubt; inactive = no such curve, though single readings can be large; an effect the other way counts as inactive or inconclusive. Potency is the fitted concentration of half-maximal effect.
SMILES,NPC1 prom act,Rab9 promoter act,FLuc modulator,SMN2 splice enh,Luc counter,ELG1 genotox
O=C(CCCOc1ccccc1)N1CCN(c2ccc(F)cc2)CC1,25%,27%,27µM*,-4%,17%,?
O=C(NC(=S)Nc1ccc2c(c1)OCO2)c1ccc(Cl)cc1,4µM*,2.2µM*,?,13µM*,-2%,?
O=C(CSc1nnc(-c2ccccn2)o1)Nc1ccccc1Cl,?,0.56µM*,0%,.,.,?
Cc1ccc(C(=O)Nc2ccc(S(=O)(=O)Nc3onc(C)c3C)cc2)cc1,.,.,12µM*,-3%,.,.
CCCOc1ccc(OC(=O)c2ccc(Br)o2)cc1,-4%,-3%,9.5µM*,-7%,-3%,3%
CCN(c1ccccc1)c1nnc(NC(=O)Nc2ccc(Br)cc2F)s1,.,.,5%,.,.,.
Cc1ccc(-c2cn3nc(N4CCCC(C(=O)Nc5ccc(F)cc5)C4)sc3n2)cc1 (stereo not drawn),.,.,12µM*,.,.,.
CCOc1ccc(CN(CCc2ccc3c(c2)OCO3)Cc2cc(OC)cc(OC)c2)cc1,.,.,-1%,-24%,.,.
C/C(=N\NC(=O)COc1ccc2ccccc2c1)c1cccs1,-1%,2%,?,.,.,-6%
Cc1ccc(C(=O)Nc2ccc(NC(=O)c3ccc(C)o3)cc2)o1,-7%,0%,-19%,.,.,5%
O=C(NCCc1cccs1)c1cccs1,2.8µM*,2.8µM*,13µM*,?,-2%,?
O=C(O)Cc1cccnc1,.,.,.,0%[9.22 µM],-4%[7.66 µM],.
CCCS(=O)(=O)N1CC(=O)N(c2ccccc2F)C(C)(C(=O)NC2CCCCCC2)C1 (stereo not drawn),.,.,4%,.,.,.
O=C(/C=C/Nc1ccccc1Oc1ccccc1)c1ccco1,2%,-4%,-26%,-1%,0%,0%
Cc1cc(=O)oc2cc(O)c(CN(C)CC(=O)O)cc12,.,.,.,12%[9.22 µM],0%[7.66 µM],.
COc1cccc(/C=N/Nc2nc(N3CCCC3)nc(N3CCCC3)n2)c1O,-2%,-1%,?,-6%,3%,-10%
O=C1C(C2=NC(c3ccccn3)C3C(=O)N(c4ccc(Cl)cc4Cl)C(=O)C23)=C(O)c2ccccc21 (stereo not drawn),-8%,-23%,6%,.,.,0%
CCOc1ccc(Nc2cc(C)c3ccccc3n2)cc1,21%,?,17µM*,.,.,11%
COc1cccc(NC(=O)/C=C/c2ccc([N+](=O)[O-])cc2)c1,?,?,6µM*,.,.,11%
Cc1ccc2c(cnn2C(=O)CCCC(=O)NCc2ccc(F)cc2)c1,7%,29%,13µM*,.,.,-8%
COc1cccc(NC(=O)Nc2nnc(N3C(C)CCCC3C)s2)c1 (stereo not drawn),29%,23%,21µM*,.,.,-5%
Cc1ccccc1CN1C(=O)c2ccccc2S(=O)c2ccc(C(=O)NCc3ccccc3)cc21 (stereo not drawn),.,.,5%,.,.,.
COCCN(C(=O)c1ccco1)c1nc(-c2ccccc2)cs1,22%,24%,-19%,.,.,3%
CCOc1ccccc1CNC(=O)c1cc(-c2ccc(Cl)s2)nc2ccccc12,.,.,-9%,9%,.,.
CCOc1ccc(-c2cc(C(=O)N3CCCC3)c3ccccc3n2)cc1,3.5µM*,1.4µM*,0.48µM*,.,.,?
Cc1ccc(N/N=C/c2cccnc2)cc1,?,?,17µM*,?,-3%,?
C/C(=N\NC(=O)c1cccc(N/N=C(\C)c2ccco2)c1)c1ccco1,16%,?,13µM*,-4%,-6%,12%
COc1ccc(NC(=O)Cn2nnc(C(=O)NCc3ccccc3Cl)c2N)cc1Cl,.,.,0%,.,.,.
